Assay results reported in PubChem BioAssay.
For some of these results: Measured potencies and affinities stand elsewhere. Activity calls are given as the source filed them. Unless noted, the rule behind the calls is not given here.

Key:
[1] = antimalarial activity against Dd2 strain (AID 2302;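 active = growth inhibition above 50% at the single 2 µM test dose, taken to imply half-maximal potency below 2 µM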;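 note: 0% = DMSO untreated growth and 100% = chloroquine plus artemisinin killed control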); conditions: P. falciparum Dd2 in RBCs, LDH growth readout, 72 h; at 2 µM; hits give high values
[2] = human hepatoma cell viability loss – ATP luminescence, cytotoxicity control for P. falciparum antimalarial project, primary screen (AID 2303;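 active = inhibition above 50%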;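 note: 0% = DMSO wells and 100% = digitonin-killed cells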); conditions: HepG2 viability, 24-48 h, at 10 µM, hits give high values
[3] = biological target: L-lactate dehydrogenase (Plasmodium falciparum (isolate CDC / Honduras)) (UniProt Q27743); assay: PfLDH activity inhibition – cell lysate, 3D7 strain, counter-screen for P. falciparum growth inhibition project (AID 2304);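 note: 0% = vehicle and 100% = reference inhibitor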; conditions: P. falciparum 3D7 crude extract, LDH APAD/NBT absorbance; at 2 µM; hits give high values
[4] = inhibition of 3D7 malaria parasite growth – strain 3D7 (AID 2306);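 note: 0% = DMSO wells and 100% = chloroquine plus artemisinin control wells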; conditions: P. falciparum 3D7 erythrocytic growth, LDH absorbance, 72 h; at 2 µM; hits give high values
[5] = biological target: Calcium-dependent protein kinase 1 (Plasmodium falciparum (isolate 3D7)) (UniProt P62344); assay: PfCDPK1 kinase inhibitors, biochemical, TCAMS library (AID 1159585; cut-off not given, nearly all actives have IC50 up to about 0.98 µM;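 note: inhibitors leave more ATP so luminescence rises with inhibition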); conditions: recombinant PfCDPK1, Kinase-Glo ATP depletion luminescence
[6] = biological target: Plasmodium falciparum protein kinase 6 (PK6, PF3D7_1337100) (UniProt Q8IDW1); assay: PfPK6 kinase inhibitors, biochemical, TCAMS library (AID 1159586); conditions: recombinant PfPK6, Kinase-Glo ATP depletion luminescence
[7] = biological target: Protein kinase 7 (PK7), Plasmodium falciparum 3D7 (PF3D7_0213400) (UniProt Q7YTF7); assay: inhibition of Plasmodium PK7 catalytic activity – biochemical, TCAMS antimalarial set, Kinase-Glo luminescence (AID 1159587); conditions: recombinant PfPK7, Kinase-Glo ATP depletion luminescence
[8] = biological target: Calcium-dependent protein kinase 4 (Plasmodium falciparum (isolate 3D7)) (UniProt Q8IBS5); assay: PfCDPK4 kinase inhibitors, biochemical, TCAMS library (AID 1159588; cut-off not given, nearly all actives have IC50 up to about 0.91 µM); conditions: recombinant PfCDPK4, Kinase-Glo ATP depletion luminescence
Chain of Calcium-dependent protein kinase 4 (Plasmodium falciparum (isolate 3D7)) (Q8IBS5 whole entry, looked up): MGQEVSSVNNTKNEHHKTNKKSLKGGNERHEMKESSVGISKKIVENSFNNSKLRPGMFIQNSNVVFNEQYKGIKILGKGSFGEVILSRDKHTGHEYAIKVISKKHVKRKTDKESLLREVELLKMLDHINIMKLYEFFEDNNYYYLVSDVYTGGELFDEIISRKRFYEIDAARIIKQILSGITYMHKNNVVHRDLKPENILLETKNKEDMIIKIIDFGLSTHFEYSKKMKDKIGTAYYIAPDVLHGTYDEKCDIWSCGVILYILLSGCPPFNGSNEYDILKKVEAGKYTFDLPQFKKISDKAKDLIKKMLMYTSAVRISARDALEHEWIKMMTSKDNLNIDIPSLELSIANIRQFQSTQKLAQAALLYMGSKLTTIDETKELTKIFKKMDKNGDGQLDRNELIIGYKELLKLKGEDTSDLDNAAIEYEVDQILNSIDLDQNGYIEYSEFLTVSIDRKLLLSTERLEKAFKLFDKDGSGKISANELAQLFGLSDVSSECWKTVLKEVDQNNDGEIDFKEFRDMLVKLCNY

Chain of L-lactate dehydrogenase (Plasmodium falciparum (isolate CDC / Honduras)) (Q27743 whole entry, looked up): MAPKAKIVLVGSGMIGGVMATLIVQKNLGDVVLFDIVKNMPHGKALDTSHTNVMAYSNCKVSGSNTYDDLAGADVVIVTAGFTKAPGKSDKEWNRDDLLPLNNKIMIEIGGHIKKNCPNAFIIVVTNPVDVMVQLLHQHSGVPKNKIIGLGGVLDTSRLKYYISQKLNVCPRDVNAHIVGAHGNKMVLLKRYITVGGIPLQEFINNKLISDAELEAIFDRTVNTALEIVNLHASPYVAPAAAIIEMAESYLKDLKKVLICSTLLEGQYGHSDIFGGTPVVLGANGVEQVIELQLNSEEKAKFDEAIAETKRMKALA
Chain of Protein kinase 7 (PK7), Plasmodium falciparum 3D7 (PF3D7_0213400) (Q7YTF7 1-343): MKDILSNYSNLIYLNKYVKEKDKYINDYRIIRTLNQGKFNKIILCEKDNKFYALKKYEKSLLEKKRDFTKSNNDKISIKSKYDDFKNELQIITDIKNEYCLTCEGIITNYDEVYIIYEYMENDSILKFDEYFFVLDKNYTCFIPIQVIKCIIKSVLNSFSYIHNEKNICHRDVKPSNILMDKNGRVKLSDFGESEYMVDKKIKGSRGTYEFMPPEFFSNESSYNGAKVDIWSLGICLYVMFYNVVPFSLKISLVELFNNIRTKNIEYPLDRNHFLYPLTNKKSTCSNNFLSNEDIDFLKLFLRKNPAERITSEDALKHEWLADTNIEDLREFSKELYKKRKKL
Chain of Calcium-dependent protein kinase 1 (Plasmodium falciparum (isolate 3D7)) (P62344 whole entry, looked up): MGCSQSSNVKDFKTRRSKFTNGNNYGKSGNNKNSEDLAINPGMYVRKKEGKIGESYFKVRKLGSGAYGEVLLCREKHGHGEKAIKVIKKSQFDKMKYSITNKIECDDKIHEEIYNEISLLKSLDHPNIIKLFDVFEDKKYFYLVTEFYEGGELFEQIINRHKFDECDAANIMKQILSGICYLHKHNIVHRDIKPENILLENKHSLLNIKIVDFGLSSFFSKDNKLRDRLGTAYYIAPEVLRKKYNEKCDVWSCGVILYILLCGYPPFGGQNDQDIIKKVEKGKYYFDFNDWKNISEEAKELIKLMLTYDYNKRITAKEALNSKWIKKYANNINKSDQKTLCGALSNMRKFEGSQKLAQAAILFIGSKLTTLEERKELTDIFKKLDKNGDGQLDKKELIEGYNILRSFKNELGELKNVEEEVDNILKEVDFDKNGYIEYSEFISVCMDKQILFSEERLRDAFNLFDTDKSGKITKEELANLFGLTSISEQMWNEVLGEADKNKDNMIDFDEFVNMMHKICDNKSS
Chain of Plasmodium falciparum protein kinase 6 (PK6, PF3D7_1337100) (Q8IDW1 1-305): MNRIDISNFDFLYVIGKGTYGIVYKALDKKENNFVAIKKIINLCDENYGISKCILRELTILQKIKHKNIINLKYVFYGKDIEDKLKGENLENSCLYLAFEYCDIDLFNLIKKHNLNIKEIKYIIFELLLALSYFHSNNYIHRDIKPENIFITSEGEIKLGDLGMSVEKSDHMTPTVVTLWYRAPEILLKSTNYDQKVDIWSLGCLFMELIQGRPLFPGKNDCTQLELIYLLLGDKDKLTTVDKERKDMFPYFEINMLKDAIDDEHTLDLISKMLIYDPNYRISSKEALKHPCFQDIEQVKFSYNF

CC1N=C(N)N=C(N)N1OCc1ccccc1 (stereo not drawn)
active: growth inhibition [1] 72% | inhibition [2] 62% | growth inhibition [4] 94%
inactive: inhibition [3] 7% | outcome [5] | outcome [6] | outcome [7] | outcome [8]

CCCCCCCCc1c(C)[nH]c(C)c(Br)c1=O
inactive: inhibition [2] -5% | inhibition [3] 7% | outcome [5] | outcome [6] | outcome [7] | outcome [8]
active: growth inhibition [1] 92% | growth inhibition [4] 96%

CN(C)CCNCc1ccc(-c2cccc(-c3nc4ccccc4[nH]3)c2)cc1
inactive: inhibition [2] 31% | inhibition [3] 6% | outcome [5] | outcome [6] | outcome [7] | outcome [8]
active: growth inhibition [1] 63% | growth inhibition [4] 101%

CN(C)CCN(Cc1ccccc1-c1ccc(CNCCc2ccccc2)cc1)C(=O)NC1CCCCC1
active: growth inhibition [1] 89% | inhibition [2] 98% | growth inhibition [4] 88%
inactive: inhibition [3] -1% | outcome [5] | outcome [6] | outcome [7] | outcome [8]

Cn1c(NC(=O)C2CCC(CNC(=O)c3ccc(O)c(-c4ccc(Cl)c(Cl)c4)c3)CC2)nc2ccccc21 (stereo not drawn)
inactive: inhibition [2] 40% | inhibition [3] 1% | outcome [5] | outcome [6] | outcome [7] | outcome [8]
active: growth inhibition [1] 100% | growth inhibition [4] 99%

Cc1[nH]c(C)c(-c2ccc(-c3ccc4c(c3)OCO4)nc2)c(=O)c1Br
inactive: inhibition [2] -6% | inhibition [3] -8% | outcome [5] | outcome [6] | outcome [7] | outcome [8]
active: growth inhibition [1] 96% | growth inhibition [4] 96%

CN1CCCC(CN2CCN(Cc3cccc(-c4ccc(-c5nc6ccccc6[nH]5)cc4)c3)CC2)C1 (stereo not drawn)
active: growth inhibition [1] 101% | inhibition [2] 73% | growth inhibition [4] 100%
inactive: inhibition [3] -2% | outcome [5] | outcome [6] | outcome [7] | outcome [8]

CCCCc1cc(NCc2ccncc2)nc(Nc2cccc(OC)c2)n1
active: growth inhibition [1] 56% | growth inhibition [4] 101%
inactive: inhibition [2] 41% | inhibition [3] -5% | outcome [5] | outcome [6] | outcome [7] | outcome [8]

COc1ccc(CN2CCC(N3CCc4cc(NC(=O)c5cc(C)on5)ccc43)C2)cc1Cl (stereo not drawn)
active: growth inhibition [1] 91% | growth inhibition [4] 94%
inactive: inhibition [2] 15% | inhibition [3] 2% | outcome [5] | outcome [6] | outcome [7] | outcome [8]

CC1(C)N=C(N)N=C(N)N1OCCCOc1cc(Cl)cc(Cl)c1
active: growth inhibition [1] 97% | inhibition [2] 62% | growth inhibition [4] 95%
inactive: inhibition [3] 0% | outcome [5] | outcome [6] | outcome [7] | outcome [8]

Cc1nc(-c2ccc(C(F)(F)F)cn2)sc1C(=O)N1CCc2cc3nccc(N4CCN5CCC[C@H]5C4)c3cc21
active: growth inhibition [1] 72% | growth inhibition [4] 100%
inactive: inhibition [2] 5% | inhibition [3] 0% | outcome [5] | outcome [6] | outcome [7] | outcome [8]

CS(=O)(=O)CCNCc1cccc(-c2ccc3c(Nc4ccc(Oc5ccccc5)cc4)ccnc3c2)c1
inactive: inhibition [2] 18% | inhibition [3] 6% | outcome [5] | outcome [6] | outcome [7] | outcome [8]
active: growth inhibition [1] 96% | growth inhibition [4] 101%

Cc1cc(N2CC=CCC2)nc(/N=C(\N)Nc2ccc(Br)cc2)n1
inactive: growth inhibition [1] 41% | inhibition [2] 10% | inhibition [3] -3% | outcome [5] | outcome [6] | outcome [7] | outcome [8]
active: growth inhibition [4] 98%

CN(C)c1ccc(N=C2N=C(Nc3ccc(N(C)C)cc3)c3ccccc32)cc1
inactive: growth inhibition [1] 20% | inhibition [2] 23% | inhibition [3] -5% | outcome [5] | outcome [6] | outcome [7] | outcome [8]
active: growth inhibition [4] 93%

Cc1sc2cc(Cl)cc(Cl)c2c1S(=O)(=O)Nc1ccc2nccc(N3CCNCC3)c2c1
active: growth inhibition [1] 99% | growth inhibition [4] 100%
inactive: inhibition [2] 24% | inhibition [3] -8% | outcome [5] | outcome [6] | outcome [7] | outcome [8]

COc1ccc2nccc([C@@H](O)CN3CCC(NCc4nc5cc(F)c(F)cc5[nH]4)CC3)c2c1
active: growth inhibition [4] 96%
inactive: growth inhibition [1] 36% | inhibition [2] 12% | inhibition [3] -1% | outcome [5] | outcome [6] | outcome [7] | outcome [8]

Cc1c(CNCCCNc2nc3ccccc3[nH]2)[nH]c2cc(Cl)cc(Cl)c12
active: inhibition [2] 59% | growth inhibition [4] 101%
inactive: growth inhibition [1] -1% | inhibition [3] -6% | outcome [5] | outcome [6] | outcome [7] | outcome [8]

CCOC(=O)CN(c1ccc(Br)cc1OCCOc1cc(Br)ccc1N(CC(=O)OCC)C(C)C(=O)OCC)C(C)C(=O)OCC (stereo not drawn)
active: growth inhibition [4] 94%
inactive: growth inhibition [1] 6% | inhibition [2] -15% | inhibition [3] 6% | outcome [5] | outcome [6] | outcome [7] | outcome [8]

OC(CNc1ccnc(Nc2ccc(Cl)cc2)n1)c1ccc(C(F)(F)F)cc1 (stereo not drawn)
inactive: inhibition [2] -2% | inhibition [3] -6% | outcome [5] | outcome [6] | outcome [7] | outcome [8]
active: growth inhibition [1] 94% | growth inhibition [4] 101%

CCN(CCS(C)(=O)=O)Cc1ccc(-c2ccc3ncnc(Nc4ccc(OCc5cccc(F)c5)c(Cl)c4)c3c2)o1
inactive: inhibition [2] 5% | inhibition [3] -7% | outcome [5] | outcome [6] | outcome [7] | outcome [8]
active: growth inhibition [1] 63% | growth inhibition [4] 101%

CC(C)(C)Oc1ccc(NC(=O)c2ccccc2O)cc1
active: growth inhibition [1] 67% | growth inhibition [4] 86%
inactive: inhibition [2] 4% | inhibition [3] -6% | outcome [5] | outcome [6] | outcome [7] | outcome [8]

Oc1ccc(CCCc2cc(Oc3c(I)cc(CCc4ncc[nH]4)cc3I)ccc2O)cc1
inactive: growth inhibition [1] 7% | inhibition [2] 26% | inhibition [3] -9% | outcome [5] | outcome [6] | outcome [7] | outcome [8]
active: growth inhibition [4] 95%

CCN(CC)Cc1cc(NC(=O)c2ccccc2O)ccc1Oc1ccc(Cl)cc1
inactive: inhibition [2] 32% | inhibition [3] 3% | outcome [5] | outcome [6] | outcome [7] | outcome [8]
active: growth inhibition [1] 88% | growth inhibition [4] 98%

CN(C)Cc1ccc(-c2cccc(NC(=O)c3ccc(Cl)cc3)c2)cc1
inactive: growth inhibition [1] 13% | inhibition [2] 24% | inhibition [3] 3% | outcome [5] | outcome [6] | outcome [7] | outcome [8]
active: growth inhibition [4] 94%

CCOC(=O)c1ccc(NC(=O)Nc2ccc(-c3ccc(-c4nc5ccccc5[nH]4)cc3)cc2)cc1
active: growth inhibition [1] 100% | growth inhibition [4] 101%
inactive: inhibition [2] 49% | inhibition [3] 0% | outcome [5] | outcome [6] | outcome [7] | outcome [8]

CC1CCN(Cc2c(O)ccc3c(=O)c(-c4nc5ccccc5s4)c(N)oc23)CC1
active: growth inhibition [1] 99% | growth inhibition [4] 98%
inactive: inhibition [2] 2% | inhibition [3] -6% | outcome [5] | outcome [6] | outcome [7] | outcome [8]

O=C(Nc1ccc(-c2nc3ccccc3[nH]2)cc1)C1CCCN(CC2CC2)C1 (stereo not drawn)
active: growth inhibition [4] 89%
inactive: growth inhibition [1] 8% | inhibition [2] 6% | inhibition [3] 0% | outcome [5] | outcome [6] | outcome [7] | outcome [8]

COc1ccc2nc(SC(C)C(=O)c3c[nH]c4ccccc34)[nH]c2c1 (stereo not drawn)
inactive: inhibition [2] -3% | inhibition [3] 0% | outcome [5] | outcome [6] | outcome [7] | outcome [8]
active: growth inhibition [1] 98% | growth inhibition [4] 100%

CCC(C)NCC(O)(c1ccc(Cl)cc1)c1ccc(Cl)cc1 (stereo not drawn)
active: growth inhibition [1] 76% | growth inhibition [4] 95%
inactive: inhibition [2] 5% | inhibition [3] 0% | outcome [5] | outcome [6] | outcome [7] | outcome [8]

CC(=O)c1cc(N2CCOCC2)ccc1N
active: growth inhibition [4] 91%
inactive: growth inhibition [1] 43% | inhibition [2] 7% | inhibition [3] 3% | outcome [5] | outcome [6] | outcome [7] | outcome [8]

Cc1cccc2[nH]c(-c3ccc(-c4cccc(CN5CCCCC5)c4)s3)nc12
inactive: inhibition [2] 11% | inhibition [3] -2% | outcome [5] | outcome [6] | outcome [7] | outcome [8]
active: growth inhibition [1] 92% | growth inhibition [4] 100%

COc1ccc(CCCc2nc(N)nc(N)c2-c2ccc(Cl)cc2)cc1
inactive: growth inhibition [1] 0% | inhibition [3] 2% | outcome [5] | outcome [6] | outcome [7] | outcome [8]
active: inhibition [2] 65% | growth inhibition [4] 94%

Cn1c(N)c(C(=O)CSc2ncc(-c3ccc(F)cc3)n2Cc2ccccc2)c(=O)n(C)c1=O
active: growth inhibition [1] 66% | growth inhibition [4] 88%
inactive: inhibition [2] 11% | inhibition [3] 1% | outcome [5] | outcome [6] | outcome [7] | outcome [8]

O=S(=O)(c1ccc(OC(F)(F)F)cc1)C1C[C@H]2CC[C@@H](C1)N2S(=O)(=O)c1ccc(Cl)c(C(F)(F)F)c1 (stereo partly drawn)
inactive: inhibition [2] 1% | inhibition [3] -5% | outcome [5] | outcome [6] | outcome [7] | outcome [8]
active: growth inhibition [1] 95% | growth inhibition [4] 100%

CCCCCN1CCCN(Cc2cccc(NC(=O)c3ccc(Cl)c(Cl)c3)c2)CC1
active: growth inhibition [4] 89%
inactive: growth inhibition [1] 28% | inhibition [2] 30% | inhibition [3] 0% | outcome [5] | outcome [6] | outcome [7] | outcome [8]

FC(F)(F)Oc1cccc(CNc2noc(-c3sccc3Br)n2)c1
active: growth inhibition [1] 97% | growth inhibition [4] 100%
inactive: inhibition [2] 0% | inhibition [3] -3% | outcome [5] | outcome [6] | outcome [7] | outcome [8]

CCCC(=O)Nc1ccc(OCCCN(Cc2ccccc2OC(F)(F)F)c2ccc(C#N)c(C(F)(F)F)c2)cc1
inactive: inhibition [2] 0% | inhibition [3] -2% | outcome [5] | outcome [6] | outcome [7] | outcome [8]
active: growth inhibition [1] 95% | growth inhibition [4] 94%

COc1cc(N)c(Cl)cc1C(=O)NC1CCC(NCC2CCCCC2)CC1 (stereo not drawn)
inactive: inhibition [2] 18% | inhibition [3] 0% | outcome [5] | outcome [6] | outcome [7] | outcome [8]
active: growth inhibition [1] 85% | growth inhibition [4] 90%

COc1ccc2nccc([C@@H](O)CN3CCC(NC(=O)c4ccc(Cl)c(OC)c4)CC3)c2c1
inactive: growth inhibition [1] 28% | inhibition [2] 26% | inhibition [3] 5% | outcome [5] | outcome [6] | outcome [7] | outcome [8]
active: growth inhibition [4] 87%

C=CCOC(=O)N1CCC(CNCc2ccc(-c3cccc(-c4nc5ccc(F)cc5[nH]4)c3)cc2)C1 (stereo not drawn)
inactive: inhibition [2] 26% | inhibition [3] -2% | outcome [5] | outcome [6] | outcome [7] | outcome [8]
active: growth inhibition [1] 99% | growth inhibition [4] 102%

COCCC[C@H]1C(=O)O[C@H]2CCC[C@@H]21
inactive: inhibition [2] -9% | inhibition [3] -4% | outcome [5] | outcome [6] | outcome [7] | outcome [8]
active: growth inhibition [1] 85% | growth inhibition [4] 93%
